Measurements published in PubChem BioAssay (NCATS).
Results filed as inconclusive are left out. Activity calls are given as the source filed them. Unless noted, calls follow the shape of the dose curve; as a rule, active = well fitted curve in the direction sought with a large enough effect; inconclusive = small, poorly fitted or top-dose-only effect, or another doubt; inactive = no such curve, though single readings can be large; an effect the other way counts as inactive or inconclusive.

Key:
[1] = NCATS anti-infectives library activity on HEK293 viability as a counter-qHTS vs the C. elegans viability qHTS (AID 1745854);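 also: HEK293 cells exposed to compounds for 24 hr before the viability read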; also: potency is read from the fitted curve at half-maximal effect
Summary of the method: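 Counter-screen for cytotoxicity: HEK293, 24 hr, 37C, compounds up to 41.7 uM final (a dilution series, 1:5). Readout CellTiter-Glo luminescence, 10 min RT. Digitonin control, 83.3 uM final.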

[2] = NCATS anti-infectives library activity on the primary C. elegans qHTS viability assay (AID 1745855; calls by dose curve)
Summary of the method: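 GFP read-out by 488 nm laser cytometry at day 0, 3 and 7, gated on object perimeter, area and peak intensity, scored viability of PE254-GFP-FLuc worms exposed to compound in S medium with bacterial capsules at 21 °C.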

[3] = molecular target: Metallo-beta-lactamase type 2 (Klebsiella pneumoniae) (UniProt C7C422); assay: qHTS to identify inhibitors of the New Delhi Metallo-beta-lactamase (NDM): assay validation screen against the NCATS LOPAC Collection (AID 1794843);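 also: nitrocefin turnover by NDM-1 measured as 485 nm absorbance at plateau; series mostly up to about 38 µM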
Sequence of Metallo-beta-lactamase type 2 (Klebsiella pneumoniae) (C7C422 whole entry, looked up): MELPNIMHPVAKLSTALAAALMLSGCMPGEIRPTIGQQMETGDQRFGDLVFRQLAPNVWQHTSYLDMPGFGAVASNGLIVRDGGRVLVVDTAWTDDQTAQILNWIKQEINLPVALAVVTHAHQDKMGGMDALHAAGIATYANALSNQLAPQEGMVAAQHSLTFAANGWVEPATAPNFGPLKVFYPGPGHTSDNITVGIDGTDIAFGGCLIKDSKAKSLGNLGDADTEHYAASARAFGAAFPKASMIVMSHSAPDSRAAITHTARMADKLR
Summary of the method: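 Nitrocefin hydrolysis (50 uM substrate stock) by NDM-1, 2 nM final, was followed by 485 nm absorbance after compound preincubation; buffer was 50 mM HEPES pH 7.0, 1 uM ZnSO4, 0.01% Tween20.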

[4] = molecular target: Glutathione peroxidase 1 (Homo sapiens) (UniProt P07203); assay: Primary qHTS Assay for Inhibitors of Recombinant Selenoprotein Glutathione Peroxidase 1 (GPX1) (AID 1845191); also: nearly all actives have a fitted effect of over 65% in size
Sequence of Glutathione peroxidase 1 (Homo sapiens) (P07203 whole entry, looked up): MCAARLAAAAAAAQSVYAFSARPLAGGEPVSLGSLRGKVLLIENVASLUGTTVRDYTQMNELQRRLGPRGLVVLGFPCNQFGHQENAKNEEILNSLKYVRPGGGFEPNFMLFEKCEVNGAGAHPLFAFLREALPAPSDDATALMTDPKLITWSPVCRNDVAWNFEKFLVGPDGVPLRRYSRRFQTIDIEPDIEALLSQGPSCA
Summary of the method: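 GPX1 10 nM, GR 100 nM, GSH 1 mM, NADPH 0.5 mM, CHP 0.5 mM (final). 30-min cpd preincubation, RT. Ex340/Em450 read t=0, t=15 min.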

[5] = molecular target: Phospholipid hydroperoxide glutathione peroxidase GPX4 (Homo sapiens) (UniProt P36969); assay: Primary qHTS Assay for Inhibitors of Recombinant Selenoprotein Glutathione Peroxidase 4 (GPX4) (AID 1845192); also: nearly all actives have a fitted effect of over 65% in size
Sequence of Phospholipid hydroperoxide glutathione peroxidase GPX4 (Homo sapiens) (P36969 whole entry, looked up): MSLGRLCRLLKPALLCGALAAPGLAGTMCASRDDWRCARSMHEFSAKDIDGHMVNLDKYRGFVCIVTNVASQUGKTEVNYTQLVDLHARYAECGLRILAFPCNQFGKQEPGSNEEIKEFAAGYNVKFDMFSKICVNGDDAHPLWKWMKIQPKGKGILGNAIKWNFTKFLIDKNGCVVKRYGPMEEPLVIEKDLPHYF
Summary of the method: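 qHTS, GR-coupled: GPX4 200 nM + cpd 30 min RT → GSH 1 mM, NADPH 0.5 mM, GR 100 nM → CHP 0.5 mM start; fluor 340/450 at t0 and t15 min; no-enzyme wells as control.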

[6] = Quantitative High-Throughput drug screen in 47 multiple myeloma cell lines against the NCATS MIPE library collection: EJM_DSMZ cell viability assay (AID 1918926; also: nearly all actives have a fitted effect of over 30% in size; also: potency is read from the fitted curve at half-maximal effect)
Summary of the method: (§1)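 Steps: seed 500 cells per well; pin-transfer MIPE 4.0 library; incubate 48 h at 37C, 5% CO2, humidified; add CellTiter-Glo, 5 min room temperature; read luminescence.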

[7] = Quantitative High-Throughput drug screen in 47 multiple myeloma cell lines against the NCATS MIPE library collection: AMO1_DSMZ cell viability assay (AID 1918927; also: nearly all actives have a fitted effect of over 30% in size; also: potency is read from the fitted curve at half-maximal effect)
Summary of the method: as §1

[8] = molecular target: Nicotinamide N-methyltransferase (Homo sapiens) (UniProt P40261); assay: Confirmatory Screen for Target Class Profiling of Small Molecule Inhibitors of Methyltransferases (AID 1745852); conditions: MTase-Glo luminescence, SAH detection, recombinant enzyme; measured here: NNMT max response; stronger effect = lower value
Sequence of Nicotinamide N-methyltransferase (Homo sapiens) (P40261 whole entry, looked up): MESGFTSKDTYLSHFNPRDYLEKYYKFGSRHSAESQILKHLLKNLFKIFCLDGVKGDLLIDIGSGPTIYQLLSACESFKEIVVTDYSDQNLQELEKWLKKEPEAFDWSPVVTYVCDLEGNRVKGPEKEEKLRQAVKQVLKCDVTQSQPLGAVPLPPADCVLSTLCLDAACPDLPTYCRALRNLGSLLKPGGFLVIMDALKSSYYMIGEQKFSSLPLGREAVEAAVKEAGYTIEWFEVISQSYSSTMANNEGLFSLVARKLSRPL

[9] = molecular target: Phenylethanolamine N-methyltransferase (Homo sapiens) (UniProt P11086); assay: as above; conditions: MTase-Glo luminescence, SAH detection, recombinant enzyme; measured here: PNMT max response; stronger effect = lower value
Sequence of Phenylethanolamine N-methyltransferase (Homo sapiens) (P11086 whole entry, looked up): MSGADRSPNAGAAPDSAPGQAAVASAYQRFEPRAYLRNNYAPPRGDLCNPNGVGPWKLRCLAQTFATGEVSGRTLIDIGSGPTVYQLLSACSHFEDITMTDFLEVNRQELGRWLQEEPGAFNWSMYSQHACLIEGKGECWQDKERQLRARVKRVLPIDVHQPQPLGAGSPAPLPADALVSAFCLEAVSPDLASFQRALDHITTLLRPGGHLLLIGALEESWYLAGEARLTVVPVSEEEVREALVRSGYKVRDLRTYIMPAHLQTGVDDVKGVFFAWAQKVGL

[10] = Quantitative High-Throughput drug screen in 47 multiple myeloma cell lines against the NCATS MIPE library collection: FR4_PLB cell viability assay (AID 1918924; also: nearly all actives have a fitted effect of over 35% in size; also: potency is read from the fitted curve at half-maximal effect)
Summary of the method: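 qHTS of the MIPE 4.0 collection: 500 myeloma cells/well, 48 h drug exposure at 37C in 5% CO2, then CellTiter-Glo for 5 min at room temperature before luminescence reading.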

[11] = Viability counterscreen for agonist of constitutive androstane receptor (CAR) against the NCATS DSHEA and TCM libraries (AID 1794838)
Summary of the method: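 HepG2-CYP2B6-hCAR cells (2,500/well) attached 5 h, then got compounds plus 0.75 uM PK11195 final. After 24 h at 37C, viability read by CellTiter-Fluor fluorescence (Ex/Em 405/540 nm).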

[12] = molecular target: Nuclear receptor subfamily 1 group I member 3 (Homo sapiens) (UniProt Q14994); assay: Primary qHTS for agonist of constitutive androstane receptor (CAR) against the NCATS DSHEA and TCM libraries (AID 1794839);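 also: HepG2 cells expressing human CAR with a CYP2B6 reporter plus PK11195 antagonist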
Sequence of Nuclear receptor subfamily 1 group I member 3 (Homo sapiens) (Q14994 whole entry, looked up): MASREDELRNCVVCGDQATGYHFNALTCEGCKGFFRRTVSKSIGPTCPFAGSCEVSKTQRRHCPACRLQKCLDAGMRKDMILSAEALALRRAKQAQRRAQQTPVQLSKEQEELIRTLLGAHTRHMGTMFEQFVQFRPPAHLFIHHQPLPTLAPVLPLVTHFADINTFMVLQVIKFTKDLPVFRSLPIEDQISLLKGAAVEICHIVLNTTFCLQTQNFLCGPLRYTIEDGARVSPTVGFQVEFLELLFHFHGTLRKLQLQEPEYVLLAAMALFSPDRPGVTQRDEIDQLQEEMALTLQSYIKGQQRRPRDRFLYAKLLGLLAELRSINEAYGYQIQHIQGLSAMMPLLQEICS
Summary of the method: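 HepG2-CYP2B6-hCAR cells (2,500/well) were attached for 5 h, then treated for 24 h at 37 °C with compounds plus 0.75 µM PK11195. Luciferase luminescence (ONE-Glo) was read, with CellTiter-Fluor viability (Ex/Em 405/540 nm).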

[13] = HepG2 viability counterscreen (readout 2: ATP content) against the NCATS DSHEA and TCM libraries (AID 1794840);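 also: HepG2 cells exposed to substances for about 24 h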
Summary of the method: (§2)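 HepG2 cells (1,000 cells/well) attached ~4 h, then treated ~24 h at 37C with substances. Protease activity read by GF-AFC (25 uM final, 30 min, Ex/Em 380/510 nm); ATP content then by CellTiter-Glo luminescence.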

[14] = HepG2 viability counterscreen (readout 1: protease activity) against the NCATS DSHEA and TCM libraries (AID 1794841);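 also: cells exposed to compounds for about 24 h before the protease read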
Summary of the method: as §2

[15] = Quantitative High-Throughput drug screen in 47 multiple myeloma cell lines against the NCATS MIPE library collection: Delta47_JCRB cell viability assay (AID 1918925; also: potency is read from the fitted curve at half-maximal effect; nearly all actives have a fitted effect of over 45% in size)
Summary of the method: as §1

[16] = Viability counterscreen for antagonist of constitutive androstane receptor (CAR) against the NCATS DSHEA and TCM libraries (AID 1794837);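 also: compound exposure lasted 24 h before viability reading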
Summary of the method: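 HepG2-CYP2B6-hCAR cells (2,500/well) were allowed to attach for 5 h, then exposed to compounds with 48 uM CITCO for 24 h at 37C. Viability was read by CellTiter-Fluor fluorescence after 1 h.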

CC(=O)OCC(CCn1cnc2cnc(N)nc21)COC(C)=O
inactive: Potency [1] | Potency [2] | outcome [3] | Potency [4] | Potency [5] | Potency [6] | Potency [7]

CN1CCN2c3ccccc3Cc3ccccc3C2C1 (stereo unspecified)
inactive: outcome [3] | Potency [4] | Potency [5]

CN(C)CCC=C1c2ccccc2C=Cc2ccccc21
7.91%: activity [9]
active: Potency [7] 23.5 nM
-9.28%: activity [8]
inactive: outcome [3] | Potency [4] | Potency [5] | Potency [6]

CC(C)(Oc1ccc(C2CC2(Cl)Cl)cc1)C(=O)O (stereo unspecified)
inactive: Potency [1] | outcome [3] | Potency [4] | Potency [5] | Potency [10] | Potency [6] | Potency [7]

NC(=O)NO
active: Potency [10] 3320 nM | Potency [6] 526 nM | Potency [7] 4690 nM
inactive: Potency [1] | outcome [3] | Potency [4] | Potency [5]

O=C(CCCN1CCC(O)(c2ccc(Cl)cc2)CC1)c1ccc(F)cc1
inactive: Potency [1] | Potency [2] | outcome [3] | Potency [4] | Potency [5] | Potency [6]
active: Potency [7] 20900 nM

Cc1cn([C@H]2C=C[C@@H](CO)O2)c(=O)[nH]c1=O
inactive: Potency [1] | outcome [3] | Potency [4] | Potency [5] | Potency [6] | Potency [7]

CC(C)(C)C(=O)Oc1ccc(S(=O)(=O)Nc2ccccc2C(=O)NCC(=O)O)cc1
inactive: Potency [1] | outcome [3] | Potency [4] | Potency [5] | Potency [7]

Cn1ccc2cc3c(cc21)CCN3C(=O)Nc1cccnc1
-11.7%: activity [8]
active: Potency [7] 23500 nM
1.53%: activity [9]
inactive: outcome [3] | Potency [4] | Potency [5] | Potency [6]

COc1ccc(C2CNC(=O)C2)cc1OC1CCCC1 (stereo unspecified)
inactive: Potency [1] | outcome [3] | Potency [4] | Potency [5] | Potency [6] | Potency [7]

Nc1ccn([C@H]2CC[C@@H](CO)O2)c(=O)n1
inactive: Potency [1] | outcome [3] | Potency [4] | Potency [5] | Potency [10] | Potency [7]

CN(C)C(=O)C(CCN1CCC(O)(c2ccc(Cl)cc2)CC1)(c1ccccc1)c1ccccc1
inactive: Potency [2] | outcome [3] | Potency [4] | Potency [5] | Potency [7]
-5.06%: activity [9]
-39.1%: activity [8]

CN(C)CCCN1c2ccccc2CCc2ccc(Cl)cc21
active: Potency [10] 1180 nM | Potency [6] 264 nM | Potency [7] 1050 nM
inactive: Potency [1] | outcome [3] | Potency [4] | Potency [5]

O=c1c(O)c(-c2ccc(O)c(O)c2)oc2cc(O)cc(O)c12
active: Potency [6] 20900 nM
inactive: outcome [11] | outcome [12] | outcome [13] | outcome [14] | outcome [3] | Potency [4] | Potency [5]

O=C1c2c(O)ccc(O)c2C(=O)c2c(NCCNCCO)ccc(NCCNCCO)c21
inactive: outcome [3] | Potency [4] | Potency [5]
active: Potency [1] 12600 nM | Potency [15] 132 nM | Potency [6] 833 nM | Potency [7] 935 nM

Cn1c(=O)c2c(ncn2C)n(C)c1=O
inactive: outcome [16] | outcome [11] | outcome [12] | outcome [13] | outcome [14] | Potency [4] | Potency [5] | Potency [6] | Potency [7]
